Many of the other results were omitted from the sample, so hits are more common in it than they were.
HT1080 IDH1KD tx: qHTS for induction of synthetic lethality in tumor cells producing 2HG: qHTS for the HT-1080-IDH1KD cell line. HT-1080 IDH1 knockdown viability, ATP luminescence, 48 h. Potency, µM (top dose mostly 46.1 µM), without a hit: top-dose activity, negative = toxicity, hits mostly cytotoxic. actives 2% (n = 360,000). AID 686971, 2013;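 note: potency is the fitted concentration of half-maximal effect; 0% = DMSO wells and -100% = cell-free medium wells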
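Luminescent ATP read-out (CellTiter-Glo, 10 min at room temperature) after 48 h compound exposure at 37 °C gave viability of IDH1-knockdown HT-1080 cells. Activity was normalised to DMSO and cell-free wells, then fitted as concentration-response curves.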
TDP1 cell CPT: qHTS for Inhibitors of human tyrosyl-DNA phosphodiesterase 1 (TDP1): qHTS in cells in presence of CPT; actives 12% (n = 420,000); chicken DT40 Tdp1-/-;hTDP1 cells + 20 nM CPT, ATP luminescence, 48 h; AID 686979, 2013; Potency, µM (top dose mostly 46.2 µM), without a hit: top-dose activity change, negative = growth inhibition, hits mostly inhibitors; note: potency is the fitted concentration of half-maximal effect; nearly all actives have a fitted effect of over 55% in size
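Cell growth measured by CellTiter-Glo luminescence after a minimum 48 h, 37 C compound exposure with 20 nM CPT in Tdp1-knockout DT40 cells stably expressing hTDP1, seeded 400/well; qHTS titration format.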
HT1080NT lethal: qHTS for induction of synthetic lethality in tumor cells producing 2HG: qHTS for the HT-1080-NT fibrosarcoma cell line | Potency, µM (highest dose often 46.1 µM), for inactives: at the top dose activity, negative = less viability, hits mostly cytotoxic | HT-1080-NT fibrosarcoma viability, CellTiter-Glo ATP luminescence, 48 h | actives 1.6% (n = 360,000) | AID 686970, 2013;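 note: NT is the 2HG producing partner of a matched IDH1 knockdown line; potency is the fitted concentration of half-maximal effect; 0% = DMSO-treated cells and -100% = media-only wells without cells; nearly all actives have a fitted effect of over 55% in size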
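Viability of the 2HG-overproducing fibrosarcoma line after 48 hours of compound exposure at 37 degrees C was determined by luminescence with CellTiter-Glo, and concentration-effect curves were then fitted and categorized.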
ALOX12 inh: Primary qHTS assay for inhibitors of human arachidonate 12S-lipoxygenase (ALOX12): Round 2; AID 1671190, 2021; actives 1.1% (n = 580,000); Potency, µM (highest dose often 108 µM), for the others: top-dose activity change, negative = inhibition, most hits filed as inhibitors; purified 12hLO, xylenol orange hydroperoxide absorbance; note: potency is the fitted concentration of half-maximal effect
Target sequence (P18054 whole entry, looked up): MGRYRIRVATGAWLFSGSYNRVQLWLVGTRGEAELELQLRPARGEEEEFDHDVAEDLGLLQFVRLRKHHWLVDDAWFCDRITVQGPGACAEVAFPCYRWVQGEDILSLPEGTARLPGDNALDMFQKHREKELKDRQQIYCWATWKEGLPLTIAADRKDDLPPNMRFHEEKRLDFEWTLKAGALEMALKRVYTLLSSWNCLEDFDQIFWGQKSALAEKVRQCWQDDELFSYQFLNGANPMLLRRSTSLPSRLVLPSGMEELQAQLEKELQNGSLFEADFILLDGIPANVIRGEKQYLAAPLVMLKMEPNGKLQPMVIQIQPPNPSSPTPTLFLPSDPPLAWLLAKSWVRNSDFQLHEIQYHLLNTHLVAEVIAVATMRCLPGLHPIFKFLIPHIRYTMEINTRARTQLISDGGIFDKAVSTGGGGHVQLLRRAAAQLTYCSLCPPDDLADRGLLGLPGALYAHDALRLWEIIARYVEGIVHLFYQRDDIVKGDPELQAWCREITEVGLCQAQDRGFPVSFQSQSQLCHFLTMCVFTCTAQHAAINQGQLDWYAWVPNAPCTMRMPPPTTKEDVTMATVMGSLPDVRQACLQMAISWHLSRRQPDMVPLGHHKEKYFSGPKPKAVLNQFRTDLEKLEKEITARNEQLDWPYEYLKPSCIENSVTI
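Purified human 12hLO at 150 nM in 25 mM Hepes, 0.01% Triton X-100, pH 7.0, preincubated 15 min at room temperature with compound. Reaction started with 40 uM arachidonic acid, 30 min at room temperature. Hydroperoxide measured by Fe-xylenol orange, 573/405 nm absorbance ratio.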
IL1B secr inh: qHTS for Inhibitors of Inflammasome Signaling: IL-1-beta AlphaLISA Primary Screen | AID 743279, 2014 | actives 4.7% (n = 360,000) | activity change, % at 57.5 µM | THP-1 LPS/ATP IL-1B secretion, AlphaLISA, 16 h; stronger effect = lower value; in the data active = activity change below about -50%; inconclusive = mostly about -30% to -49%
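THP-1 cells pretreated 1 hr with compounds (up to 57.5 uM final), then stimulated with LPS (250 ng/mL final) plus ATP (1.25 mM final); secreted IL-1B measured by AlphaLISA after 16 hr, decreased signal indicating inhibition.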
DT40 TDP1 no CPT: qHTS for Inhibitors of human tyrosyl-DNA phosphodiesterase 1 (TDP1): qHTS in cells in absence of CPT. DT40 Tdp1-/- hTDP1 cells, no CPT, ATP luminescence, 48 h. actives 15% (n = 420,000). Potency, µM (series often up to 46.2 µM), for inactives: top-dose activity change, negative = growth inhibition, usual class: inhibitors. AID 686978, 2013; note: potency is the fitted concentration of half-maximal effect; nearly all actives have a fitted effect of over 55% in size
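Cells were dispensed at 400 per well, compounds added by pin tool, plates incubated ≥48 hr at 37 °C, then CellTiter-Glo added for 30 min at room temperature before luminescence reading. Line: DT40 Tdp1-/- complemented with hTDP1; camptothecin omitted.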
Starred values were filed as active, the others as inactive; [ ] = another dose, or the depositor's remark. Unless noted, calls come from the whole dose curve; as a rule, active = well fitted curve in the direction sought with a large enough effect; inconclusive = small, poorly fitted or top-dose-only effect, or another doubt; inactive = no such curve, though single readings can be large; an effect the other way counts as inactive or inconclusive. Unless noted, % is set by controls: 0 for no effect and ±100 for the full control effect.

Results for CCOC(=O)c1cnc2ccc(OCC)cc2c1NCc1ccccc1OC ?
HT1080 IDH1KD tx: inconclusive; TDP1 cell CPT: 5.2µM*; HT1080NT lethal: 21µM*; ALOX12 inh: inconclusive; IL1B secr inh: -89*; DT40 TDP1 no CPT: 5.2µM*

What do the screens show for `O=C(CCc1nnc2ccc(N3CCOCC3)nn12)NCC1CCN(Cc2ccc(F)cc2)CC1`?
ALOX12 inh: 4%

How did O=C(OCc1ccccc1)N1CCC2CC1c1cc(-c3ccccc3)ccc12 (stereo unspecified) do in these assays?
HT1080 IDH1KD tx: 5%; TDP1 cell CPT: inconclusive; HT1080NT lethal: 0%; ALOX12 inh: -25%; IL1B secr inh: 2; DT40 TDP1 no CPT: 23µM*

How did CNC(=O)Cn1c(C)cc(=O)c2cccc(OC)c21 do in these assays?
HT1080 IDH1KD tx: -1%; TDP1 cell CPT: 20%; HT1080NT lethal: 3%; ALOX12 inh: 25%; IL1B secr inh: 8; DT40 TDP1 no CPT: -2%

Results for N#Cc1ccc(Cl)cc1NC(=O)CNCc1cccs1 ?
HT1080 IDH1KD tx: 21%; TDP1 cell CPT: 9%; HT1080NT lethal: 13%; ALOX12 inh: 0%; IL1B secr inh: 33; DT40 TDP1 no CPT: 2%

What do the screens show for `COc1cccc(-n2c(=O)c3c(C)c(C(=O)N(C)C)sc3n(Cc3ccc(F)cc3Cl)c2=O)c1`?
TDP1 cell CPT: inconclusive; ALOX12 inh: -24%; DT40 TDP1 no CPT: 18µM*

Results for O=C(c1cc2c(s1)CCCCCC2)N1CCN(S(=O)(=O)c2ccccc2)CC1 ?
ALOX12 inh: -28%

Results for Cc1cccc(C)c1NC(=O)CCCSc1nnc(-c2ccc(F)cc2)n1-c1ccccc1 ?
HT1080 IDH1KD tx: 1%; TDP1 cell CPT: inconclusive; HT1080NT lethal: 6%; ALOX12 inh: -19%; IL1B secr inh: -19; DT40 TDP1 no CPT: inconclusive

What do the screens show for `O=C1/C(=C/c2ccccc2)Oc2cc(OC(=O)N3CCOCC3)ccc21`?
HT1080 IDH1KD tx: 11%; TDP1 cell CPT: inconclusive; HT1080NT lethal: 11%; ALOX12 inh: -19%; IL1B secr inh: -68*; DT40 TDP1 no CPT: inconclusive

What do the screens show for `CCCn1nnc(NC(=O)c2ccccc2Cl)n1`?
HT1080 IDH1KD tx: -1%; TDP1 cell CPT: 0%; HT1080NT lethal: -2%; ALOX12 inh: -8%; IL1B secr inh: 0; DT40 TDP1 no CPT: -9%

Results for CC(=O)N1CCN2C(=O)N([C@@H](C)c3ccccc3)C(=O)[C@@H]2C1 ?
ALOX12 inh: 60%[176 µM]

What do the screens show for `c1ccc(-c2csc(Nc3ccc4c(c3)OCCO4)n2)cc1`?
HT1080 IDH1KD tx: 1%; TDP1 cell CPT: 15µM*; HT1080NT lethal: -2%; ALOX12 inh: inconclusive; IL1B secr inh: 0; DT40 TDP1 no CPT: inconclusive

How did O=C(NC(=S)N1CCN(c2ccccn2)CC1)c1ccco1 do in these assays?
HT1080 IDH1KD tx: -2%; TDP1 cell CPT: 1%; HT1080NT lethal: 4%; ALOX12 inh: 0%; IL1B secr inh: 1; DT40 TDP1 no CPT: -10%

How did CC(=O)c1cc2c(cc1NS(=O)(=O)c1ccccc1C)OCO2 do in these assays?
ALOX12 inh: -20%

Results for CCOC(=O)c1ccc(NC(=O)Cn2cc(C(=O)c3ccc(CC)cc3)c(=O)c3ccc(C)nc32)cc1 ?
TDP1 cell CPT: 12µM*; ALOX12 inh: -14%; DT40 TDP1 no CPT: 5.8µM*

Results for COc1ccc(C(CNC(=O)Cc2ccc(-c3ccccc3)cc2)N(C)C)cc1 (stereo unspecified) ?
HT1080 IDH1KD tx: 21µM*; TDP1 cell CPT: 21µM*; HT1080NT lethal: 18µM*; ALOX12 inh: -13%; IL1B secr inh: -28; DT40 TDP1 no CPT: 18µM*

What do the screens show for `Cc1nc(-c2ccc(OC(=O)c3ccc4c(c3)NC(=O)CS4)cc2)no1`?
ALOX12 inh: -8%

What do the screens show for `CC(CC(=O)NCc1ccco1)S(=O)(=O)c1ccc2c(c1)CCN2C(=O)C1CC1` (stereo unspecified)?
HT1080 IDH1KD tx: inconclusive; TDP1 cell CPT: 18µM*; HT1080NT lethal: -26%; ALOX12 inh: -1%; IL1B secr inh: 12; DT40 TDP1 no CPT: inconclusive

Results for Cc1c(Cc2ccccc2)c(=O)oc2cc(OCC(=O)NCC(O)c3ccccc3)ccc12 (stereo unspecified) ?
HT1080 IDH1KD tx: -4%; TDP1 cell CPT: inconclusive; HT1080NT lethal: inconclusive; ALOX12 inh: 2%; IL1B secr inh: 10; DT40 TDP1 no CPT: 18µM*

How did COc1ccccc1-n1c(Cc2cccc3ccccc23)nnc1SCC(=O)O do in these assays?
ALOX12 inh: -23%

What do the screens show for `Clc1ccc(-c2nnc3sc(-c4ccc(Br)o4)nn23)cc1`?
HT1080 IDH1KD tx: 10%; TDP1 cell CPT: inconclusive; HT1080NT lethal: 13%; ALOX12 inh: 0%; IL1B secr inh: -7; DT40 TDP1 no CPT: -29%

What do the screens show for `Cc1ccc(C)c(CSc2cn(CCNC(=O)c3cccs3)c3ccccc23)c1`?
TDP1 cell CPT: inconclusive; ALOX12 inh: -23%; DT40 TDP1 no CPT: 23µM*

What do the screens show for `Cc1ccc(NC(=O)C2SC(=Nc3ccccc3)C(C(=O)Nc3ccc(Cl)cc3)=C2N)cc1` (stereo unspecified)?
HT1080 IDH1KD tx: -26%; TDP1 cell CPT: 6.5µM*; HT1080NT lethal: -22%; IL1B secr inh: -16; DT40 TDP1 no CPT: 18µM*

How did Cc1ccc(C(=O)NC(Nc2ccc(C)cc2C)C(Cl)(Cl)Cl)cc1 (stereo unspecified) do in these assays?
ALOX12 inh: -30%
